{"source": "the supplement of paper PMC8975748", "note": "Where a name gives a salt, the structure may show the parent alone.", "data": [{"tested_on": "Saccharomyces cerevisiae BY4741 SeMeCo community", "experiment": "z-score of subpopulation abundance vs DMSO median, subpopulation auxotrophic for LM; higher = larger share of this subpopulation than in DMSO controls", "conditions": "10 µM; 24 h; SM minimal medium; subpopulation (auxotrophy): LM", "procedure": "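Fluorescent four-plasmid SeMeCo (self-establishing metabolically cooperating S. cerevisiae BY4741 community; plasmids pH-mRuby2, pL-mWasabi, pU-eCFP, pM-TagRFP657) was grown 24 h in minimal SM medium with each Selleck FDA-approved drug at 10 µM in 384-well plates. Cells were fixed and imaged by high-content confocal microscopy. For each auxotrophic subpopulation (and the prototroph), a z-score gives the deviation from the DMSO vehicle-control population median.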", "values": [{"smiles": "CN1[C@@H]2CC[C@H]1C[C@@H](OC(=O)[C@H](CO)c1ccccc1)C2", "note": "[Hyoscyamine]", "z-score of subpopulation abundance": -0.17}, {"smiles": "N#Cc1nn(-c2c(Cl)cc(C(F)(F)F)cc2Cl)c(N)c1[S+]([O-])C(F)(F)F", "note": "(stereo not given) [Fipronil]", "z-score of subpopulation abundance": -0.79}, {"smiles": "CC[C@H]1CN2CC[C@]3(C(=O)Nc4ccccc43)[C@@H]2C[C@@H]1/C(=C\\OC)C(=O)OC", "note": "[Rhynchophylline]", "z-score of subpopulation abundance": -0.11}, {"smiles": "O=c1[nH]c2ccccc2n1CCCN1CCC(n2c(=O)[nH]c3cc(Cl)ccc32)CC1", "note": "[Domperidone]", "z-score of subpopulation abundance": -0.04}, {"smiles": "CC(C)(O)C(Cl)(Cl)Cl", "note": "[Chlorobutanol]", "z-score of subpopulation abundance": 0.13}, {"smiles": "CN1[C@@H]2C[C@@H](OC(=O)[C@H](CO)c3ccccc3)C[C@H]1[C@@H]1O[C@@H]12", "note": "[Scopolamine HBr]", "z-score of subpopulation abundance": -0.51}, {"smiles": "C[C@@H]1O[C@@H](O[C@H]2C[C@@H](O)[C@]3(CO)[C@H]4[C@H](O)C[C@]5(C)[C@@H](C6=CC(=O)OC6)CC[C@]5(O)[C@@H]4CC[C@]3(O)C2)[C@H](O)[C@H](O)[C@H]1O", "note": "[Ouabain]", "z-score of subpopulation abundance": -0.83}, {"smiles": "COC(=O)C1=CCCN(C)C1", "note": "[Arecoline HBr]", "z-score of subpopulation abundance": 0.61}, {"smiles": "Oc1cc(Cl)ccc1Oc1ccc(Cl)cc1Cl", "note": "[Triclosan]", "z-score of subpopulation abundance": -2.25}, {"smiles": "CC(=O)O[C@H]1C[C@@H]2CC[C@@H]3[C@H](CC[C@@]4(C)[C@H]3C[C@H]([N+]3(C)CCCCC3)[C@@H]4OC(C)=O)[C@@]2(C)C[C@@H]1[N+]1(C)CCCCC1", "note": "[Pancuronium dibromide]", "z-score of subpopulation abundance": -1.26}, {"smiles": "CN[C@@H]1[C@@H](O)[C@@H](O[C@@H]2[C@@H](O)[C@H](O[C@H]3O[C@H](CN)CC[C@H]3N)[C@@H](N)C[C@H]2N)OC[C@]1(C)O.CN[C@@H]1[C@@H](O)[C@@H](O[C@@H]2[C@@H](O)[C@H](O[C@H]3O[C@H]([C@@H](C)N)CC[C@H]3N)[C@@H](N)C[C@H]2N)OC[C@]1(C)O.CN[C@@H]1[C@@H](O)[C@@H](O[C@@H]2[C@@H](O)[C@H](O[C@H]3O[C@H]([C@@H](C)NC)CC[C@H]3N)[C@@H](N)C[C@H]2N)OC[C@]1(C)O", "note": "[Gentamicin Sulfate]", "z-score of subpopulation abundance": -0.12}, {"smiles": "C=CCN1C[C@H](C(=O)N(CCCN(C)C)C(=O)NCC)C[C@@H]2c3cccc4[nH]cc(c34)C[C@H]21", "note": "[Cabergoline]", "z-score of subpopulation abundance": -0.31}, {"smiles": "CCN(C)C(=O)Oc1cccc([C@H](C)N(C)C)c1", "note": "[Rivastigmine]", "z-score of subpopulation abundance": -0.54}, {"smiles": "CC(C)=CCOc1c2occc2cc2ccc(=O)oc12", "note": "[Imperatorin]", "z-score of subpopulation abundance": 0}, {"smiles": "O=C(O[C@H]1C[C@H]2CC[C@@H](C1)[N+]21CCCC1)C(O)(c1ccccc1)c1ccccc1", "note": "[Trospium chloride]", "z-score of subpopulation abundance": -0.54}, {"smiles": "O=[N+]([O-])C(Br)(CO)CO", "note": "[Bronopol]", "z-score of subpopulation abundance": -0.89}, {"smiles": "CC[C@@]1(O)C(=O)OCc2c1cc1n(c2=O)Cc2cc3ccccc3nc2-1", "note": "[Camptothecin]", "z-score of subpopulation abundance": -0.25}, {"smiles": "COc1ccc2[nH]cc(CCN)c2c1", "note": "[5-Methoxytryptamine]", "z-score of subpopulation abundance": 0.28}, {"smiles": "COc1ccc2c3c([nH]c2c1)C(C)=NCC3", "note": "[Harmaline]", "z-score of subpopulation abundance": 4.83}, {"smiles": "CN(C)C(=O)Oc1cccc([N+](C)(C)C)c1", "note": "[Neostigmine Bromide]", "z-score of subpopulation abundance": 0.26}, {"smiles": "CCN(CC)CCOC(=O)C(O)(c1ccccc1)c1ccccc1", "note": "[Benactyzine hydrochloride]", "z-score of subpopulation abundance": 0.4}, {"smiles": "C[N+]12CCC(CC1)C(OC(=O)C(O)(c1ccccc1)c1ccccc1)C2", "note": "(stereo not given) [Clidinium Bromide]", "z-score of subpopulation abundance": -0.72}, {"smiles": "CCC1=C[C@H]2CN3CCc4c([nH]c5ccccc45)[C@](C(=O)OC)(C2)[C@H]13", "note": "[Catharanthine]", "z-score of subpopulation abundance": -0.74}, {"smiles": "CC(=O)OCC1=C(C(=O)O)N2C(=O)C(N)C2SC1", "note": "(stereo not given) [7-Aminocephalosporanic acid]", "z-score of subpopulation abundance": -0.28}, {"smiles": "CC[N+](C)(CC)CCOC(=O)C(O)(c1ccccc1)c1ccccc1", "note": "[Methylbenactyzine Bromide]", "z-score of subpopulation abundance": -0.89}, {"smiles": "CCN1CC2(OC(=O)c3ccccc3NC(C)=O)CCC(OC)C34C1C(CC23)C1(O)CC(OC)C2CC4C1(O)C2OC", "note": "(stereo not given) [Lappaconitine]", "z-score of subpopulation abundance": -0.33}, {"smiles": "CCOC(=O)Nc1ccc(NCc2ccc(F)cc2)cc1N", "note": "[Retigabine 2HCl]", "z-score of subpopulation abundance": 0.17}, {"smiles": "CCCCCCCCCCCCCCCC[n+]1ccccc1", "note": "[Cetylpyridinium Chloride]", "z-score of subpopulation abundance": 0.44}, {"smiles": "CN(C)[C@@H]1C(=O)C(C(N)=O)=C(O)[C@@]2(O)C(=O)C3=C(O)c4c(O)cccc4[C@@](C)(O)[C@H]3[C@H](O)[C@@H]12", "note": "[Oxytetracycline (Terramycin)]", "z-score of subpopulation abundance": -0.04}, {"smiles": "Oc1cccc2cccnc12", "note": "[8-Hydroxyquinoline]", "z-score of subpopulation abundance": -0.41}, {"smiles": "C#C[C@]1(O)C=C[C@H]2[C@@H]3CCC4=CC(=O)CC[C@@H]4[C@H]3CC[C@@]21CC", "note": "[Gestodene]", "z-score of subpopulation abundance": 0.29}, {"smiles": "CN1[C@@H]2CC[C@H]1C[C@@H](OC(=O)C(CO)c1ccccc1)C2", "note": "(stereo not given in full) [Atropine sulfate monohydrate]", "z-score of subpopulation abundance": -0.12}, {"smiles": "Nc1nc(N)nc(NC2CC2)n1", "note": "[Cyromazine]", "z-score of subpopulation abundance": 0.84}, {"smiles": "NCCc1c[nH]c2ccc(O)cc12", "note": "[Serotonin HCl]", "z-score of subpopulation abundance": -1.09}, {"smiles": "CCCN1C[C@H](CSC)C[C@@H]2c3cccc4[nH]cc(c34)C[C@H]21", "note": "[Pergolide Mesylate]", "z-score of subpopulation abundance": -0.22}, {"smiles": "O=c1cccc2n1C[C@@H]1CNC[C@H]2C1", "note": "[Cytisine]", "z-score of subpopulation abundance": -0.02}, {"smiles": "C=C[C@H]1CN2CC[C@H]1C[C@H]2[C@H](O)c1ccnc2ccccc12", "note": "[Cinchonidine]", "z-score of subpopulation abundance": -0.08}, {"smiles": "CC(NC(C)(C)C)C(=O)c1cccc(Cl)c1", "note": "(stereo not given) [Amfebutamone (Bupropion) HCl]", "z-score of subpopulation abundance": -0.59}, {"smiles": "CC(C)N(CCC(C(N)=O)(c1ccccc1)c1ccccn1)C(C)C", "note": "(stereo not given) [Disopyramide]", "z-score of subpopulation abundance": 1.31}, {"smiles": "COc1ccc(C(CN(C)C)C2(O)CCCCC2)cc1", "note": "(stereo not given) [Venlafaxine HCl]", "z-score of subpopulation abundance": 0.27}]}]}
